Assay results taken from PubChem BioAssay AID1851 (National Center for Advancing Translational Sciences (NCATS), 2009).
In all, about 16,000 compounds went through this assay and about 2,600 (16%) were called active. Roughly 20% stayed inconclusive and do not appear here. Calls come from the whole dose curve; as a rule, active = well fitted curve in the direction sought with a large enough effect; inconclusive = small, poorly fitted or top-dose-only effect, or effect the other way; inactive = no such curve, though single readings can be large or run the other way. A selection follows. Where a structure was tested more than once in an assay, its records may differ in their call.

target: Cytochrome P450 2D6 (Homo sapiens) (UniProt P10635); assay: Cytochrome panel assay with activity outcomes; settings: recombinant CYP, pro-luciferin dealkylation, luminescence, p450-cyp2d6; series mostly up to 57.1 µM; activity, negative = inhibition: at the top concentration
Sequence (P10635 whole entry, looked up): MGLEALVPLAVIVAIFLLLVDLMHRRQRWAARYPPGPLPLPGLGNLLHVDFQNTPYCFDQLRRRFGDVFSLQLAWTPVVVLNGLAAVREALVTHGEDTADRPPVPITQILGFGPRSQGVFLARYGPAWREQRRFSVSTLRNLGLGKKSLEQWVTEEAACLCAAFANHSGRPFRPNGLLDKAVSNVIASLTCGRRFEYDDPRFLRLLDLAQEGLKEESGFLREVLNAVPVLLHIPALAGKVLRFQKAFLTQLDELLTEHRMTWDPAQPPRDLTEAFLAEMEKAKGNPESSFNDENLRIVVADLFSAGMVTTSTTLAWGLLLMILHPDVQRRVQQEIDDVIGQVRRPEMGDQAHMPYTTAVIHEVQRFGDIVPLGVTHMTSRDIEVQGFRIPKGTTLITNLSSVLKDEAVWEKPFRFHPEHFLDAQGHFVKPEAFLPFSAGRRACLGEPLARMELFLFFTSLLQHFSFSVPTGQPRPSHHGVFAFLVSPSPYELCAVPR
% is set by controls: 0 for no effect and ±100 for the full control effect.

SMILES | activity, negative = inhibition | AC50
Cc1ccccc1C(=O)Nc1ccc(C(=O)NNC(=O)CCCOc2ccc(Cl)cc2Cl)cc1 | -9.11% (inactive) | 
COc1cccc2cc3c(=O)oc4ccccc4c3nc12 | 1.36% (inactive) | 
C[C@@]1(C(NC(=O)Cc2ccc(C(F)(F)F)cc2)c2ccc(-c3ccccc3)cc2)C[C@H]1C1CCCCC1 (some centres not stated) | 10.9% (inactive) | 
Cc1ccc(NC(=O)CCSc2nnc3ccccn23)cc1 | 17.4% (inactive) | 
COc1ccc(CCN2C(=O)C(Oc3ccccc3C)C2c2ccc3c(c2)OCO3)cc1OC (configuration not stated) |  | 14.1 µM (active)
COC(=O)c1cc(NC(=O)N2c3ccccc3Sc3ccccc32)cc(C(=O)OC)c1 | 5.22% (inactive) | 
C[C@@H]1CC[C@H]2C(=O)N3[C@@H](CC[C@@H](C)[C@@H]3c3ccc(Br)cc3)C(=O)N2[C@@H]1c1ccc(Br)cc1 | -14.2% [at 11.4 µM] (inactive) | 
O=C(O)c1ccccc1-c1ccccc1C(=O)Nc1ccc2c(c1)Cc1cc(F)ccc1-2 | -13.4% [at 11.4 µM] (inactive) | 
CO[C@@H]1COC(=O)C/C=C\[C@@H](C)[C@H](OC)COC(=O)[C@H](COCc2ccccc2)NC(=O)C/C=C\[C@H]1C | -2.59% [at 11.4 µM] (inactive) | 
CC(C)(C)NC(=O)C(=O)NNC(=O)c1ccccc1 | 29.3% (inactive) | 
O=c1c(-c2ccc(F)cc2)nc2cnc(N3CCNCC3)nc2n1C1CC1 | -5.5% (inactive) | 
COc1cccc(C2=NOC(C(=O)Nc3ccc(OC)c(OC)c3)C2)c1 (configuration not stated) | 8.04% (inactive) | 
COc1cc(NC(=O)c2cc3ccccc3o2)c(OC)cc1Br | -2.15% (inactive) | 
C/C(CC(=O)Nc1cc(C)ccn1)=N\NC(=O)COc1cccc(C)c1 | -12.1% (inactive) | 
Cc1cnc(CNc2cc(-c3ccc(C(=O)N(C)C)cc3)ncn2)cn1 | 8.03% (inactive) | 
Cc1cc(C)c(C(N)=O)c(NC(=O)Nc2ccccc2)n1 | -1.35% (inactive) | 
CCCn1nc(NC(=O)CC(C)C)c2cc3ccccc3nc21 | -8.32% (inactive) | 
COC(=O)C(NC(=O)c1ccccc1)=C1C=C(C)OC(C)=C1 | 29.6% (inactive) | 
CC1(C)CC(=O)c2cnc(N)nc2C1 | 32.6% (inactive) | 
CC1(C)CCC(NC(=O)[C@H](N)CCC(=O)O)CC1 | -3.12% (inactive) | 
Cc1ccc(S(=O)(=O)N[C@H](C(=O)N2CCC(C(=O)NCC(=O)O)CC2)C(C)C)cc1 | 5.93% (inactive) | 
CN(C)S(=O)(=O)Oc1cccc(C(=O)Nc2ccccc2Cl)c1 | -10.3% (inactive) | 
COc1ccc2[nH]cc(CCNc3ccnc(-c4ccccc4C)n3)c2c1 |  | 2.51 µM (active)
CO[C@H]1COC(=O)C/C=C\[C@@H](C)COC(=O)[C@@H](C)NC(=O)C/C=C\[C@@H]1C | 1.11% [at 11.4 µM] (inactive) | 
Cc1ccc(N(C(=O)C(F)(F)F)C(C(=O)NC2CCCCC2)c2cccs2)cc1C (configuration not stated) | -4.71% (inactive) | 

SMILES | activity, negative = inhibition | AC50
Cc1ccc(-c2noc(-c3cc4ccccc4oc3=O)n2)cc1 | -11.3% (inactive) | 
Cc1ccc(-n2nc3ccc(NC(=O)c4ccc5c(c4)OCO5)cc3n2)cc1 | -18.2% (inactive) | 
COc1cccc2c1OC1(C)CC2/C(=C(\C)O)C(=O)N1 (configuration not stated) | 7.2% (inactive) | 
CCOc1cc(/C=C2/NC(=O)N(CC(=O)Nc3cccc(C)c3)C2=O)ccc1OC | 27.9% (inactive) | 
Cc1noc(C)c1-c1ccc2ncnc(NCc3cccs3)c2c1 |  | 20 µM (active)
O=C(c1cccc(F)c1)N1CCC2(CCN(Cc3ccccc3)CC2)CC1 |  | 7.94 µM (active)
COc1cc(/C=C(\C#N)C(N)=O)cc(CSc2nc3ccccc3s2)c1O |  | 0.0251 µM (active)
CC(=O)c1ccc(S(=O)(=O)NC(=O)NC2CCCCC2)cc1 | -0.444% [at 25.6 µM] (inactive) | 
CC(=O)[C@H]([C@@H](c1ccccc1)N1CCOCC1)N1CCOCC1 | -3.05% [at 11.4 µM] (inactive) | 
O=C(Nn1cc(C(=O)N2CCN(c3ccccc3F)CC2)c2ccccc2c1=O)c1cnccn1 | -6.56% (inactive) | 
COc1c(Cl)cc(Cl)cc1CNCCNCCO |  | 15.8 µM (active)
CCC(C)(C)NC(=O)c1ccc2c(c1)N(CC(=O)OC)C(=O)C(C)(C)O2 | -7.52% (inactive) | 
O=C1c2ccccc2C(Cc2ccncc2)(Cc2ccncc2)c2ccccc21 | 0.345% (inactive) | 
Cc1n[nH]c(C)c1S(=O)(=O)N1CCC(C(=O)O)CC1 | 9.86% (inactive) | 
O=c1c(-c2cccs2)nc2cncnc2n1Cc1ccccc1 | -2.29% (inactive) | 
O=C(NC1CCCC1)c1cccnc1N1CCCCCC1 | 11.3% (inactive) | 
Cc1noc(NC(=O)Nc2ccccc2F)c1C#N | 0.368% [at 11.4 µM] (inactive) | 
CCSc1ncc(/C=N/Nc2ccc(F)cc2)n1C |  | 0.631 µM (active)
Brc1ccc2ncnc(Nc3cccc4ccccc34)c2c1 |  | 14.1 µM (active)
CCN(CC)c1cc(C)c2cc(NC(=O)CNC(C)=O)ccc2n1 | -22.7% (inactive) | 
CC(=O)NCCNc1ncnc2ccc(-c3c(C)noc3C)cc12 | -9.88% (inactive) | 
COc1ccccc1CCn1c(=O)c(-c2cc(F)cc(F)c2)nc2cncnc21 | -11.2% (inactive) | 
O=C(c1cccc(F)c1)N1CCC2(CC1)CN(c1cccc(-c3ccccc3)c1)C2 | 0.562% (inactive) | 
COc1cccc(-c2cc(=O)c3ccccc3o2)c1N |  | 7.94 µM (active)
Nc1c2c(nc3ccccc13)CCCC2 |  | 5.01 µM (active) and inactive

SMILES | activity, negative = inhibition | AC50
CCOc1ccccc1-n1nnnc1SCC(=O)Nc1cc(C)on1 | -4.39% (inactive) | 
O=C(COc1ccc(Cl)cc1)N(Cc1ccccc1)c1ccccn1 | 5.58% (inactive) | 
CCC#CCOCC(=O)Nc1ccccc1 | 0.758% (inactive) | 
CNc1ncnc2ccc(-c3cccc(OC)c3)cc12 |  | 15.8 µM (active)
CCCN(CC1CC1)c1nc(C)nc(Nc2c(Cl)cc(Cl)cc2Cl)c1Cl |  | 1.58 µM (active)
CCCC12CN3CC(CCC)(CN(C1)C3C(O)C(O)C(O)CO)C2=O (configuration not stated) | -18.7% (inactive) | 
N#C/C(=C\c1ccc(Cl)cc1)c1nc2ncccc2[nH]1 |  | 12.6 µM (active)
Cc1ccc(S(=O)(=O)N[C@@H]2COC(=O)C/C=C\[C@H](C)COC(=O)N[C@@H](C)C(=O)C/C=C\[C@H]2C)cc1 | 2.75% [at 11.4 µM] (inactive) | 
Cn1c(=O)c(-c2ccccc2)nc2cnc(N3CCNCC3)nc21 | -5.95% (inactive) | 
O=C(O)[C@@H]1CCCN1Cc1cc2ccccc2c2ccccc12 | 10.3% [at 11.4 µM] (inactive) | 
Cc1ccc(/C=N/n2c(COc3ccccc3)n[nH]c2=S)s1 | -22.5% (inactive) | 
Cc1cc(=O)oc(C)c1C(=O)NCc1ccccc1 | -2.69% (inactive) | 
CCOC(=O)Cn1nc(C)n(-c2ccc(C)cc2)c1=O | -4.78% (inactive) | 
CC1(C)OCC([C@H](O)C2=CCCCC2=O)CO1 | 9.36% [at 11.4 µM] (inactive) | 
Cc1ncc(COP(=O)(O)O)c(C)c1O | 11.2% [at 11.4 µM] (inactive) | 
CC(C)Cn1c(N)c(C(=O)CSc2ccc3c(c2)OCCO3)c(=O)n(C)c1=O | -14.7% (inactive) | 
CCc1ccccc1NC(=O)c1ccc(-n2c(C)ccc2C)cc1 | -24.8% (inactive) | 
Cc1cnc(CNc2ncnc3ccc(-c4ccccc4CN(C)C)cc23)cn1 |  | 2.51 µM (active)
Cc1noc(C)c1C(=O)N1CCC2(CCN(C(=O)NC(C)C)CC2)CC1 | 11.3% (inactive) | 
CCOc1cc(/C=C2\CCC/C(=C\c3cc(Cl)c(O)c(OCC)c3)C2=O)cc(Cl)c1O | -20.4% (inactive) | 
COc1ccc(-n2c(=O)c(-c3cc(F)cc(F)c3)nc3cnc(N4CCNCC4)nc32)cc1 | 9.29% (inactive) | 
COc1ccc(S(=O)(=O)N2CCCN(CCC(=O)Nc3cccc(C(F)(F)F)c3)CC2)cc1 |  | 8.91 µM (active)
CN1CCN(c2ncc3nc(-c4ccc(Cl)cc4)c(=O)n(CCC#N)c3n2)CC1 | 4.88% (inactive) | 
O=C(NCc1ccco1)c1ccccc1NS(=O)(=O)c1ccc(Br)s1 | -22.3% (inactive) | 
O=C(CSCc1cccc(Cl)c1)NCc1ccc2c(c1)OCO2 |  | 1 µM (active)

SMILES | activity, negative = inhibition | AC50
CN1CCN(c2ncc3nc(-c4cccc(C#N)c4)c(=O)n(C)c3n2)CC1 | -2% (inactive) | 
COc1ccc(-n2nc3cc(C)c(NC(=S)NC(=O)c4ccccc4C)cc3n2)cc1 | 6.83% (inactive) | 
O=C(CSc1nnc(CNc2ccc(F)cc2)o1)OC1CCCCC1 | -30.4% (inactive) | 
CC1=NNC(=S)NCCCN2CCN(CCCNC(=S)NN=C(C)C=NNC(=S)NCCCN3CCN(CCCNC(=S)NN=C1)CC3)CC2 | -0.261% [at 11.4 µM] (inactive) | 
Nc1nc2c(c(=O)[nH]1)CN(c1ccc(S(N)(=O)=O)cc1)CN2 | -2.27% [at 11.4 µM] (inactive) | 
CO[C@@H]1/C=C\O[C@]2(C)Oc3c(C)c(O)c4c(O)c(cc(O)c4c3C2=O)NC(=O)/C(C)=C\C=C/[C@H](C)[C@@H](O)[C@H](C)[C@H](O)[C@H](C)[C@H](OC(C)=O)[C@@H]1C | 11.7% [at 11.4 µM] (inactive) | 
COc1ccc(S(=O)(=O)N2CCC(NC(=O)Nc3ccc(C)cc3)CC2)cc1 | -8.72% (inactive) | 
FC(F)(F)c1nnc2c(Sc3ccc(Cl)cc3)nc3ccccc3n12 | 1.4% (inactive) | 
CN(Cc1cc(Cl)cc(Cl)c1O)Cc1c(O)ccc2ccccc12 |  | 1.26 µM (active)
CC1CC(C)CN(CCCNC(=O)C2CCCN(c3nnc(N4CCCC4=O)s3)C2)C1 (configuration not stated) | -18.7% (inactive) | 
Clc1ccccc1NN(Cc1ccccn1)c1ccccc1Cl | -11.2% [at 11.4 µM] (inactive) | 
CCNc1ncc2nc(-c3ccc(F)cc3)c(=O)n(-c3ccccc3)c2n1 |  | 0.1 µM (active)
COc1ccc2c3c([nH]c2c1)[C@H]1C[C@@H]2[C@@H](C[C@@H](O)[C@H](OC)[C@H]2C(=O)O)CN1CC3 | 7.15% [at 11.4 µM] (inactive) | 
N[C@@H](CSC(=O)c1ccccc1)C(=O)O | 9.96% [at 11.4 µM] (inactive) | 
CC(C)NC(=O)CSc1nnc(C2CC2)n1-c1ccccc1 | -9.8% (inactive) | 
CCN(CC)CCOC(=O)C(c1ccccc1)c1ccccc1 |  | 5.01 µM (active)
COC(=O)c1cnn(C(=O)c2cc(OC)ccc2Br)c1N | 2.31% (inactive) | 
CCCC(=O)Nc1nc2nc(-c3ccccc3)cc(-c3ccccc3)n2n1 | 9.65% (inactive) | 
N#Cc1c2n(c3c(=S)nc[nH]c13)CCCCC2 | 9.17% (inactive) | 
CCCCCCCNS(=O)(=O)c1cccc2c(Cl)cccc12 | -6.45% (inactive) | 
N#Cc1nc(-c2ccc(F)cc2)oc1N1CCCC1 | -17.6% (inactive) | 
Oc1ccc2ccccc2c1CN(Cc1c(O)ccc2ccccc12)C1CCCCC1 |  | 0.631 µM (active)
